This is a sample that favours compounds with a hit; in the whole collection about 4.8% have one here.
CSC inhib = cancer stem cell inhibition; inhibition, % at 7.5 µM; 1.1% of 300,000 active; AID 2717; cancer stem cell-like cells viability, luminescence; in the data active means inhibition above about 75%; inconclusive means no clear call, values can overlap the other calls; tested in HMLE shEcad cells
MPTP block = inhibitors of mitochondrial permeability transition pore; isolated mouse mitochondria, Ca2+ swelling absorbance, 30 min; inhibition, % at 10 µM; 1.4% of 360,000 active;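 active means inhibition of 50% or more, scaled per plate between neutral and stimulator controls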
Beta cell apopt = blocks beta cell apoptosis | protection from apoptosis, % (no concentration beside the values) | INS-1E cytokine-induced death, ATP luminescence, 48 h; percent of positive-control rescue, neutral wells zero | 0.8% of 300,000 active;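 active means Every replicate reaches about 75%, or at least half do and their mean reaches it too, limit read from the data; inconclusive means At least half of replicates reach the limit but their mean does not; inactive means Under half of replicates reach the limit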;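 further: higher means more ATP so stronger rescue from cytokine killing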
Mdm2-MdmX inh = human Mdm2/MdmX binding inhibition; SaOS-2 split-luciferase Mdm2/MdmX complementation, luminescence; inhibition, % at 8 µM; 3% of 330,000 active; AID 485346;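 active means inhibition of at least 50% at 8 µM in the primary screen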
Calb FLC = affects C. albicans growth with fluconazole. AID 1979. growth inhibition, % (test concentration not listed). C. albicans CaCi-2 (fluconazole-resistant clinical isolate) + fluconazole, Alamar Blue growth, 48 h. 0.57% of 300,000 active;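 active means growth inhibition above about 58% in most replicates, limit read from the data, passing the limit was not always enough; inconclusive means exactly half the replicates above a set limit; inactive means most replicates below a set limit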;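 further: all wells also contain fluconazole at 8 µg/ml as a sub-toxic cotreatment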
Mdm2-MdmX conf = human Mdm2/MdmX binding inhibition, confirmed; shares compounds with Mdm2-MdmX inh; luminescent assay; inhibition, % at 8 µM; 55% of 10,000 active; AID 489028; in the data active means inhibition above about 40%
FLuc counter = counter-screen for Mdm2/MdmX inhibitors: full-length luciferase | shares compounds with Mdm2-MdmX inh | SaOS-2 full-length luciferase counterscreen, luminescence | inhibition, % at 8 µM | 77% of 6,200 active;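 active means mean inhibition at 8 µM reaching about 37%, which flags the compound as non-specific, limit read from the data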;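 further: p53-null SaOS-2 cells with luciferase driven by a doxycycline-inducible promoter; compound on cells about two nights before reading with doxycycline added after day one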
Of the large screens only hits and unclear results are named; the others gave an inactive call (follow-up assays come after a bar, where shown).

CC1(C)C(C=C(Cl)Cl)C1C(=O)Nc1ccc(S(=O)(=O)Nc2ncccn2)cc1 (configuration not stated)	none
O=C(NC1CCSc2ccccc21)c1cccc(OC(F)F)c1 (configuration not stated)	none
CNC[C@@H](CC1CCCCC1)NC[C@H](CC(C)C)NCCc1cccc(C(F)(F)F)c1	CSC inhib 111, Beta cell apopt 112, Mdm2-MdmX inh 99, Calb FLC 88 | Mdm2-MdmX conf 100 | FLuc counter 50
COc1ccc(-c2nc(SC(C)C(=O)NCC3CCCO3)n[nH]2)cc1 (configuration not stated)	none (no result: CSC inhib)
Cc1cc(Cl)n2nc(C)c(-c3ccc(Cl)cc3)c2n1	Mdm2-MdmX inh 90.9, Calb FLC 112.8 | Mdm2-MdmX conf 52.4 | FLuc counter inactive
Cn1c(=O)n(C)c2cc(NC(=O)CSc3nnc(-c4ccccc4O)n3-c3ccccc3)ccc21	Mdm2-MdmX inh 57.9 | Mdm2-MdmX conf inactive
O=C(NCCc1ccccc1)c1ccc2c(c1)OCCO2	Mdm2-MdmX inh 84 | Mdm2-MdmX conf 85 | FLuc counter inactive
CN(C)CCNC(=O)C(=O)Nc1ccc2c(c1)N(S(=O)(=O)c1cccs1)CCC2	Mdm2-MdmX inh 51 | Mdm2-MdmX conf 72 | FLuc counter 62
O=[N+]([O-])c1ccc(/C=N/Nc2nc(N3CCOCC3)nc(N3CCOCC3)n2)cc1	none
O=C(N/N=C(\Cc1ncc[nH]1)c1ccccc1)c1ccncc1	CSC inhib 78.5, Beta cell apopt 100.8, Mdm2-MdmX inh 66.5 | Mdm2-MdmX conf 62.9 | FLuc counter inactive
Cc1ccc(S(=O)(=O)c2c(N)n(CCCN(C)C)c3nc4ccccc4nc23)cc1	Mdm2-MdmX inh 54 (no result: CSC inhib, Beta cell apopt) | Mdm2-MdmX conf inactive
COc1cc(OC)c(NC(=S)Nc2cccc(C)c2)cc1Cl	Calb FLC inconclusive
COCC(C)n1c(C)cc(C(=O)COC(=O)CCc2nc3ccccc3c(=O)[nH]2)c1C (configuration not stated)	none
Fc1ccccc1C1c2[nH]c3ccccc3c2CCN1CCCn1cccn1 (configuration not stated)	Mdm2-MdmX inh 59 | Mdm2-MdmX conf inactive
CC1=C(C(N)=O)S(=O)(=O)c2ccccc21	none
CC(=O)Nc1ccc(SCC(=O)c2cc(C)n(-c3ccccc3F)c2C)cc1	CSC inhib 87, Mdm2-MdmX inh 72 | Mdm2-MdmX conf 82 | FLuc counter 73
Nc1cc(C(=O)O)ccc1Nc1ccccc1	Calb FLC inconclusive
Cc1csc(NC(=O)COc2ccc3c(C)cc(=O)oc3c2)n1	Mdm2-MdmX inh 66.8 | Mdm2-MdmX conf inactive
CCOC(=O)c1c(-c2ccccc2)oc2cc(CN(C)C)c(O)c(CN(C)C)c12	CSC inhib 94, Mdm2-MdmX inh 54 | Mdm2-MdmX conf 62 | FLuc counter 48
CN(C)CCCN(C(=O)c1ccc2c(c1)CCCC2)c1nc2c(F)cccc2s1	none
CC1(C(=O)Nc2cccc3ncccc23)CCN1C(=O)Cc1ccc(-c2ccccc2)cc1 (configuration not stated)	none (no result: CSC inhib, Beta cell apopt, Mdm2-MdmX inh, Calb FLC)
CCOC(=O)c1ccc(NCC(O)COc2ccccc2)cc1 (configuration not stated)	none
COC(=O)C(C)n1cnc2c(nnn2-c2cccc(OC)c2)c1=O (configuration not stated)	none
Cc1cc(C)c(C(=O)/C=C/c2ccc(C(C)C)cc2)c(=O)[nH]1	CSC inhib 84, Mdm2-MdmX inh 86 | Mdm2-MdmX conf 97 | FLuc counter 56
CCn1c(=O)cc(SCC(=O)Nc2cc(OC)c(OC)c(OC)c2)c2ccccc21	Mdm2-MdmX inh 53 | Mdm2-MdmX conf inactive
CCCOc1ccc(C(=O)CCNC(Cc2c[nH]c3ccccc23)C(=O)O)cc1 (configuration not stated)	Mdm2-MdmX inh 87 | Mdm2-MdmX conf inactive
C=CCc1cccc(CNc2nc3ccccc3n2CC)c1O	none (no result: CSC inhib)
CCc1cccc(NC(=O)c2cc(S(=O)(=O)N(C)C)ccc2N2CCCC2)c1	Mdm2-MdmX inh 52 | Mdm2-MdmX conf 50 | FLuc counter 51
COc1cc(SC#N)ccc1N=Cc1c(C)[nH]n(-c2ccc(C)c(C)c2)c1=O	CSC inhib 96.9, Beta cell apopt 78.9, Mdm2-MdmX inh 87.0 | Mdm2-MdmX conf 90.7 | FLuc counter 51.9
